Sampled rows, rich in hits. Any-hit rate of the full collection: about 2%.
TR SRC2 fluor cs = Texas Red fluorescence interference in TRb-SRC2 counter-screen; TRb/SRC2 Texas Red total fluorescence interference; hit rate 0.29% among 280,000; Potency, µM (doses to about 106 µM), without a hit: top-dose fluorescence change, negative = quenching; active = well fitted curve in either direction with a large enough effect; inconclusive = small, poorly fitted or top-dose-only effect; also: potency is read from the fitted curve at half-maximal effect; % is scaled to controls: 0 for no effect and ±100 for the full control effect
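Human TRb ligand-binding domain at 0.6 uM with 20 nM Texas Red SRC2 peptide in Tris buffer containing 1 uM T3 and 5% DMSO, incubated with compound 5 h at ambient temperature. Total fluorescence (555/632 nm) calculated as parallel + 2 × perpendicular.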
HTT aggregate = inhibitors of mutant huntingtin aggregate formation in PC12 cells; AID 1688; Potency, µM (highest dose often 46.1 µM), for inactives: at the highest dose activity change, negative = inhibition, hits mostly inhibitors; hit rate 1.1% among 220,000; PC12 HttQ103-GFP aggregates, Acumen cytometry, 40 h; also: potency is read from the fitted curve at half-maximal effect; % is scaled to controls: 0 for no effect and ±100 for the full control effect; nearly all actives have a fitted effect of over 60% in size
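Read-out: GFP aggregate count by laser scanning cytometer (488 nm excitation, 500-530 nm emission, 1–25 µm objects >6 SD above background). Cells: PC12, inducible HTTex1-Q103-GFP, 100 nM tebufenozide; compounds titrated.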
TRb-SRC2 inh = TRbeta-SRC2 interaction inhibition; P10828; TRbeta-SRC2 peptide binding, fluorescence polarization; receptor liganded with 1 µM T3; Potency, µM (titrated, usually from 106 µM), without a hit: at the highest dose activity change, negative = inhibition, hits mostly inhibitors; hit rate 0.065% among 280,000; AID 1469;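 also: potency is read from the fitted curve at half-maximal effect; plate controls were bound peptide for no effect and peptide without receptor for full effect; nearly all actives have a fitted effect of over 50% in size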
Target sequence (P10828 whole entry, looked up): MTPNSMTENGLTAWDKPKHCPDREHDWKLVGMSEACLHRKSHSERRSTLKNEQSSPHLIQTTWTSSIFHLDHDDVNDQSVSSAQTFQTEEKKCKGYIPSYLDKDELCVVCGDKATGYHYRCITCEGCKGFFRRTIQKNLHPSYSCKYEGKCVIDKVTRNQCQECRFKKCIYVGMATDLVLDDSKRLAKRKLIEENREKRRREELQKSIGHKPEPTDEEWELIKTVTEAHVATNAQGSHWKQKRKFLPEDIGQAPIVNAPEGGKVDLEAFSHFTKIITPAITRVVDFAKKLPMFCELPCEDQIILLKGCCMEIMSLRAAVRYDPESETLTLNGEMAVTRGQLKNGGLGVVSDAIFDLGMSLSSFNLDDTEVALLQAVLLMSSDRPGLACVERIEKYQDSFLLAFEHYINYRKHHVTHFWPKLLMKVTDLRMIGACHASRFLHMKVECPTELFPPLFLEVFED
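A fluorescence polarization screen tested compounds at multiple concentrations against complex formation between 0.6 uM TRb ligand-binding domain and 20 nM Texas Red SRC2 peptide, with 1 uM T3 present; readout after 5 hr.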
HTT ATP protect = Huntington cell model cytoprotection by ATP luminescence. PC12 HTT-Q103 induced, cytoprotection, ATP luminescence, 40 h. Potency, µM (titrated, usually from 56.4 µM), for the others: cytoprotection (ATP increase), hits mostly activators. hit rate 0.14% among 230,000; also: potency is read from the fitted curve at half-maximal effect; % of control where 0% means no effect; nearly all actives have a fitted effect of over 45% in size
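ATP quantification (ATPlite) reports survival of PC12 cells in which tebufenozide, 100 nM final, switches on Htt exon 1 with 103 glutamines linked to GFP; compounds are titrated.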
JMJD2E inh = JMJD2E (human) inhibition. B2RXH2. JMJD2E catalytic domain, FDH-coupled NADH fluorescence (FDH is formaldehyde dehydrogenase). Potency, µM (series often up to 57.1 µM), for the others: top-dose activity change, negative = inhibition, actives largely listed as inhibitors. hit rate 1.6% among 230,000. AID 2147; active = well fitted inhibition curve with a large enough effect, not every such curve was filed as active; inconclusive = small, poorly fitted or top-dose-only effect, or another doubt; inactive = no such curve, though single readings can be large or run the other way;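 also: potency is read from the fitted curve at half-maximal effect; 0% = wells with enzyme and -100% = buffer wells without enzyme; nearly all actives have a fitted effect of over 50% in size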
Target sequence (B2RXH2 1-337 limits assumed): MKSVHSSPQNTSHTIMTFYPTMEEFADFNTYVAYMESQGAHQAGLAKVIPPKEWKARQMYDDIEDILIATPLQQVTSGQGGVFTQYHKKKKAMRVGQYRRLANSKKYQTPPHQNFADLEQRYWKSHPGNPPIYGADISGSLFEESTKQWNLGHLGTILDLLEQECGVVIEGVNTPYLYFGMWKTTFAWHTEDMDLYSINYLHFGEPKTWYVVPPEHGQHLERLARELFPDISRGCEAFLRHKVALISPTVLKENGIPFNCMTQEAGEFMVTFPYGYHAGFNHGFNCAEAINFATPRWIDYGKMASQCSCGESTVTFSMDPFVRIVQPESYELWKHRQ
FBPA coupling cs = coupling enzyme interference in Giardia aldolase counter-screen | AID 2472 | activity change, negative = inhibition, % at 58.2 µM, hits read low | coupling enzyme system counterscreen, AmpLite Red fluorescence | hit rate 0.67% among 290,000; in the data active = activity change below about -30%; also: % is scaled to controls: 0 for no effect and ±100 for the full control effect
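Final compound at 57.5 uM, incubated 10 min at RT with coupling enzyme reagent (glyceraldehyde-3-phosphate), then 20 min with substrate and AmpLite Red detection. Fluorescence read at 525/598 nm; tests interference with the coupling assay, not aldolase inhibition.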
* = called active by the depositor; ? = inconclusive; . = not tested or not shown; ! = repeats disagree; [ ] = another dose, or the depositor's remark. Unless noted, calls follow the shape of the dose curve; as a rule, active = well fitted curve in the direction sought with a large enough effect; inconclusive = small, poorly fitted or top-dose-only effect, or another doubt; inactive = no such curve, though single readings can be large; an effect the other way counts as inactive or inconclusive.

SMILES	TR SRC2 fluor cs	HTT aggregate	TRb-SRC2 inh	HTT ATP protect	JMJD2E inh	FBPA coupling cs
CCC(=O)N/N=C/c1ccc(-c2ccc([N+](=O)[O-])cc2)o1	-9%	-2%[9.22 µM]	-3%	2%[10 µM]	-5%	3
COc1ccccc1N1CCN(Cc2ccc(O)c3ncccc23)CC1	-3%	1.1µM*	2%	-77%[10 µM]	1%	-21
O=C1NC(=O)c2c1c(-c1ccccc1)cc1[nH]c3ccc(O)cc3c21	-25%	.	9%	.	.	-13
CCn1c(=O)n(C2=C(CO)CN(CC3CCCCCCC3)CC2)c2ccccc21	0%	.	4%	.	.	2
COc1ccc(CCNc2cc(N3CCN(C(=O)c4ccc(C)cc4)CC3)ccc2[N+](=O)[O-])cc1OC	-8%	-10%	1%	4%[10 µM]	1%	0
Cc1nc(C)c(-c2ccc(SCC(=O)Nc3ccc(Cl)c(Cl)c3)nn2)s1	-2%	.	4%	.	.	.
Cc1ccc(S(=O)(=O)N2C(=O)/C(=C3\SC(=S)NC3=O)c3ccccc32)cc1	-4%	0.79µM*	4%	.	-4%	-1
COc1ccc(/C=C\C(=O)NCC(=O)N/N=C/c2ccc(O)cc2O)cc1	-1%	12%[9.22 µM]	-3%	7%[10 µM]	7.1µM*	6
O=S(=O)(c1ccc(Br)cc1)N1CCN(c2cc(-c3ccccc3)nc3ncnn23)CC1	-2%	2%	4%	2%	?	2
O=C1C(=O)N(C2CCNCC2)CCN1Cc1ccccc1	-2%	.	-7%	.	.	.
Cc1cc(/C=C2/NC(=O)NC2=O)c(C)n1-c1ccc(C#N)cc1	-1%	-7%	0%	25%	?	-4
O=C(c1ccc(Cl)c([N+](=O)[O-])c1)N(Cc1cccc(Cl)c1)C1CCS(=O)(=O)C1 (centres undefined)	112µM*[quencher]	8%	-13%	0%[1.9 µM]	-5%	-3
CCOC(=O)N1CCC(Nc2cccc(SC)c2)CC1	-1%	-18%	-3%	4%	?	-44*
CC1CCc2c(sc3nc(-c4cc5ccccc5oc4=O)nc(Cl)c23)C1 (centres undefined)	32µM*[quencher]	.	-29%[53 µM]	.	.	.
Cc1cccc2cc(-c3ccccc3)c(-c3ccccc3)c[n+]12	12%	18µM*	-9%	.	?	-1
O=c1ccc2[n+]([O-])c3ccc(O)cc3oc-2c1	1.6µM*[fluorescent]	-17%[9.22 µM]	?	9%[10 µM]	?	1
CN(C(=O)C1CCCN(c2ncnc3c2nc2n3CCCCC2)C1)c1ccccc1F (centres undefined)	-16%	.	2%	.	.	.
O=C1C(Nc2ccccc2)=C(NS(=O)(=O)c2ccccc2)C(=O)c2ccccc21	-2%	-4%	1%	.	9%	-28
CC(=O)Nc1ccc(C(=O)N/N=C/c2ccccc2OC(=O)c2ccc(Cl)cc2)cc1	-2%	?	-9%	-36%	-3%	-10
Cc1ccc(C2CC(=O)Oc3cc(C)c(Cl)c(C)c32)cc1 (centres undefined)	-1%	.	4%	-80%	.	1
CCCCC/C=C\C[C@@H]1O[C@H]1/C=C/C(O)C/C=C\CCCC(=O)O (some centres undefined)	-1%	.	0%	-15%	-1%	1
CC(=O)NC(c1ccccc1)c1cc([N+](=O)[O-])c2cccnc2c1O (centres undefined)	-2%	2.8µM*	-4%	-42%[10 µM]	16µM*	-23
CCOC(=O)CSc1nc2ccccc2c(=O)n1CC	4%	-22%	5%	-10%[0.074 µM]	3%	-2
Cn1c(-c2ccc(Cl)cc2)cnc1N	-3%	-30%	1%	9%	21%	0
CCN(CC)C(=O)Cn1ncc2c([nH]c3ccccc32)c1=O	5%	.	8%	.	.	.
SMILES	TR SRC2 fluor cs	HTT aggregate	TRb-SRC2 inh	HTT ATP protect	JMJD2E inh	FBPA coupling cs
COCCNS(=O)(=O)c1ccc(OCC(=O)OC)c(Cl)c1	-1%	3.2µM*	1%	-31%[0.074 µM]	-6%	0
Cc1ccc(S(=O)(=O)Nc2ccc(NS(=O)(=O)c3ccc(C)cc3)c3ncccc23)cc1	-2%	.	-2%	.	.	-6
Cc1cccc(N(CC(=O)N/N=C/c2cc([N+](=O)[O-])ccc2Cl)S(C)(=O)=O)c1C	-5%	-17%	-6%	-21%	2%	-59*
CN(C)C(=O)/C(C#N)=C\c1cc(Br)c(Sc2ccc(Cl)cc2)o1	0%	?	0%	.	-129%	-51*
Cc1ccc(CNC(=O)c2cc(=O)c3cc(C)cc(C)c3o2)cc1	4µM*[quencher]	.	-14%	.	.	.
c1ccc2c(c1)CCN(c1nc3cc4c(cc3s1)OCCO4)C2	1%	5%	2%	-17%	-1%	-38*
Cn1c(NNC(=O)/C=C/c2ccc3c(c2)OCO3)cc(=O)n(C)c1=O	-6%	14%[9.22 µM]	-6%	-2%[10 µM]	?	-37*
O=S(=O)(NCCc1ccccc1)c1ccc(N2CCCCS2(=O)=O)cc1	0%	.	-13%	.	.	.
COC(=O)c1[nH]c2ccc(C)cc2c1NC(=O)CN1CCN(c2ccccc2)CC1	-3%	?	-4%	-76%[0.074 µM]	?	-3
CC(C)(C)C(=O)/C(=C\c1ccc([N+](=O)[O-])cc1)n1cncn1	1%	5µM*	-10%	?	-21%	-2
CC(C)n1c(=S)[nH]c2c1c(=O)[nH]c(=O)n2C	0%	12%	1%	-17%	7.9µM*	4
CCOc1ccccc1CNS(=O)(=O)c1ccc2c(c1)oc(=O)n2C	-3%	-15%	-1%	-14%	4%	3
O=C(COC(=O)CCSc1ccc(Cl)cc1)NCc1ccccc1Cl	0%	16µM*	-6%	.	-8%	-2
O=C(COc1ccc(F)cc1)Nc1nnc(SCc2cc(=O)n3ccccc3n2)s1	-2%	.	8%	.	.	.
COc1ccc2[nH]cc(C(=O)CN3CCCC(C)C3)c2c1 (centres undefined)	0%	2%	-12%	-9%[0.074 µM]	1%	-1
Cc1ccc(S(=O)(=O)N2CCN(CC(=O)N/N=C\c3ccc(O)c(O)c3)CC2)cc1	-5%	24%[9.22 µM]	-2%	3%[10 µM]	16µM*	-6
Cc1nn(C)c2c1c(C(F)(F)F)cc(=O)n2C(C)C(=O)NCc1ccccc1Cl (centres undefined)	316µM*[quencher]	.	-21%	.	.	.
COc1ccccc1C(=O)NCC(=O)Nc1ccccc1	-6%	0.35µM*	5%	-16%	4%	2
Cc1c(Cc2ccccc2)c(=O)oc2c(O)c(O)ccc12	-2%	?	-8%	-83%	3.2µM*	-18
Cc1ccc(CCNC(=O)CN(C)S(=O)(=O)c2cnc[nH]2)cc1	5%	-14%	5%	-17%[10 µM]	3%	5
CCOC(=O)c1c(NC(C)=O)c2c3c(sc2n1Cc1nc(-c2ccccc2Cl)oc1C)CCCC3	18µM*[quencher]	.	-14%	.	.	.
CCN(CC)c1ccc(NC(=O)c2cc(CN3CCCC3)on2)c(C)c1	2%	.	-6%	.	.	.
CSc1sc(-c2n[nH]c(=S)n2C)c2c1C=CCC2	-2%	4%[9.22 µM]	4%	14%[10 µM]	?	-34*
